The campaign covered roughly 3,600 compounds. About 900 (25%) were called active. The rule behind the calls is not given here. The list is a sample of the results. A call without a number means that no potency is given here. Potency and affinity values are given separately.
These molecules were tested against Protein Tat (Human immunodeficiency virus type 1 group M subtype B (isolate HXB2)) (UniProt P04608) (assay: HIV-1 Tat–TAR interaction blockers – biochemical, fluorescence polarization, FAM-labeled TAR RNA, counter-screen for Vif-APOBEC3G degradation inhibitor project, dose response (AID 1117361)). Conditions: Tat-TAR RNA binding; series mostly up to 100 µM.

Compound	outcome
CCOc1ccc(OCCOc2cccc(C(F)(F)F)c2)cc1	inactive
Cn1c(CN2CCOCC2)nc2cc(NC(=O)c3ccc(F)cc3)ccc21	inactive
COc1cccc(/C=C2\SC(N)=NC2=O)c1OS(=O)(=O)c1ccccc1	inactive
C/C(=C1\SC(N2CCOCC2)=NC1=O)c1ccccc1	inactive
O=C1N=C(N2CCOCC2)SC1=Cc1ccco1	inactive
COc1cccc(-c2nc3n(n2)C(c2cccs2)C(C(=O)Nc2cccnc2)=C(C)N3)c1 (configuration not stated)	inactive
O=C(CCc1ccccc1)NNC(=S)NCCc1ccccc1	inactive
Cc1cc(C(C)(C)C)ccc1OCCN(C)C	inactive
COCCn1c(Sc2ccc(C)cc2)nc2c1c(=O)[nH]c(=O)n2C	inactive
Nc1nc(Cl)cc(N2CCC(c3cc(-c4ccc(Cl)cc4Cl)n[nH]3)CC2)n1	inactive
CCOC(=O)N1CCN(S(=O)(=O)c2ccc3c(c2)C(C)C(=O)N3)CC1 (configuration not stated)	inactive
O=C(Nc1ccc2oc(=O)ccc2c1)c1ccc(-c2ccc(Cl)cc2)o1	inactive
COc1cccc(/C=N/n2c(N)c(S(=O)(=O)c3cccs3)c3nc4ccccc4nc32)c1	inactive
COc1ccc(S(=O)(=O)N2CCN(C(=O)c3cc(-c4ccccc4OC)n[nH]3)CC2)cc1	inactive
CCCN(C(=S)Nc1ccccc1)C1CCS(=O)(=O)C1 (configuration not stated)	inactive
COc1cccc(C2NC(=O)NC(O)(C(F)(F)F)C2C(=O)c2cccnc2)c1OC (configuration not stated)	inactive
CCn1c(COc2ccc3c(c2)OCO3)nnc1SCC(=O)c1ccc(Cl)cc1	inactive
Nc1cccc(-c2nc3ccc(N)cc3s2)c1	inactive
Cc1[nH]n(-c2nc(-c3ccccc3F)cc(=O)[nH]2)c(=O)c1CCO	inactive
NC(=O)C1Cc2ccccc2CN1C(=O)c1nn(Cc2ccccc2)c(=O)c2ccccc12 (configuration not stated)	inactive
COc1ccc(C2Nc3ccccc3C(=O)N2c2ccc(Cl)cc2)cc1Cn1cc([N+](=O)[O-])cn1 (configuration not stated)	inactive
COc1ccc(/C=N/NC(=O)CN2CCN(Cc3ccccc3)CC2)cc1Br	inactive
Cc1ccc(S(=O)(=O)N=Nc2c(O)[nH]c3ccccc23)cc1	inactive
CN(C)c1ccc(/C=N\NC(=O)c2csnn2)cc1	inactive

Compound	outcome
CCC(Cc1ccccc1)NC(=O)C1CCN(S(=O)(=O)c2c(C)noc2C)CC1 (configuration not stated)	inactive
COc1ccc(S(=O)(=O)N2CCC(C(=O)NCc3ccco3)CC2)cc1	inactive
COc1ccc(OCCNS(=O)(=O)c2ccccc2)cc1	inactive
CN1CCN(c2ccccc2NC(=O)C(Cc2ccccc2)n2cccc2)CC1 (configuration not stated)	inactive
CCCCNC(=O)c1onc(CSc2cccc(OCC)c2)c1C(=O)O	inactive
COc1cccc(Cn2nnc(C(=O)NCCc3ccc(Cl)cc3)c2N)c1	inactive
COc1cccc(-c2nn(C)c3sc(C(=O)Nc4ccc5c(c4)OCCO5)cc23)c1	inactive
Cc1nc(N)nc(C)c1Cc1ccccc1	inactive
CCOC(=O)C1=C(N)OC2=C(C(=O)CCC2)C1c1ccc(C)s1 (configuration not stated)	inactive
O=C(O)Cc1ccc(C(=O)c2ccccc2)s1	inactive
CCS(=O)(=O)N1CCN(C(=O)CC(C)C)CC1	inactive
Cn1c(-c2ccc(Cl)cc2)ccc(C#N)c1=O	inactive
CCOC(=O)c1c(NC(=O)C(C)N2CCN(C(=O)c3ccco3)CC2)sc2c1CCCC2 (configuration not stated)	inactive
CCOC(=O)N1CCN(C(=O)c2cnc3n(c2=O)CCS3)CC1	inactive
Nc1nc(SCc2ccccc2Cl)n[nH]1	inactive
c1ccc(-n2c(SCc3ccncc3)nnc2-c2ccco2)cc1	inactive
Cn1c(CSc2nnc(SCc3ccccc3)s2)nc2ccccc21	inactive
Nc1ccccc1-c1nnc(SCc2ccccc2Cl)[nH]c1=O	inactive
O=C(c1ccc(F)cc1)N1CCC(C(=O)N(Cc2ccccc2)c2ccccc2)CC1	inactive
CCCCNC(=O)Oc1cccc(N2CCCC2=O)c1	inactive
COCCn1c(N)c(NCc2ccccc2)c(=O)n(CC(=O)Nc2cc(C)ccc2C)c1=O	inactive
COc1ccc(C(C)=O)cc1CN1C(=O)NC2(CCCC2)C1=O	inactive
COc1ccc(S(=O)(=O)N2CCC(NC(=O)OCc3c(Cl)cccc3Cl)CC2)cc1	inactive
CN1CCN(S(=O)(=O)c2ccc(NC(=O)Nc3cccc(Cl)c3)cc2)CC1	inactive

Compound	outcome
O=C(CSCc1ccc(Br)cc1)NC1CC1	inactive
Oc1ccc(/C=C/c2cc(O)cc(O)c2)cc1	inactive
COc1ccc(F)cc1S(=O)(=O)Nc1cc2c3c(c1)CC(=O)N3CCC2	inactive
CCC(C)NC(=O)CSc1nc2n[nH]c(C)c2c(=N)n1-c1ccc(OC)cc1 (configuration not stated)	inactive
CN1C(=O)C2(C(C#N)=C(N)Oc3c2oc(CO)cc3=O)c2ccccc21 (configuration not stated)	inactive
CCOC(=O)C1=C(C)OC(N)=C(C#N)C1c1cc(Cl)c(OCC(N)=O)c(OC)c1 (configuration not stated)	inactive
COC(=O)c1ccccc1NC(=O)CNC(=O)c1ccc(OC)cc1	inactive
Cc1nc2ccc(NC(=O)Cc3cccs3)cc2s1	inactive
O=C(Cc1cccs1)Nc1cccc(-c2nc3ccccc3o2)c1	inactive
Cc1ccc(-c2csc(NC(=O)Cc3cccs3)n2)cc1C	inactive
COC(=O)C1=C(CSc2nc3ccccc3o2)NC(=O)NC1c1cc(C)ccc1C (configuration not stated)	inactive
COc1ccc(NS(=O)(=O)c2cc(N=Nc3c(O)[nH]c(=O)[nH]c3=O)ccc2Cl)cc1	inactive
CC1(C)C2CCC1(C)C(OC(=O)C[n+]1ccccc1)C2 (configuration not stated)	inactive
CCc1ccccc1NC(=O)N1CCc2ccccc21	inactive
CC(=O)Nc1nnc(SCC(=O)N2CCCc3ccccc32)s1	inactive
COc1ccc(-c2nc(CS(=O)CC(=O)NC3CCCc4ccccc43)c(C)o2)cc1OC (configuration not stated)	inactive
O=S(=O)(c1ccc(Br)s1)N1CCCCC1	inactive
Cc1ccc(S(=O)(=O)N2CCCC(C(=O)O)C2)s1 (configuration not stated)	inactive
CCN(CC)CCNC1=NCCn2c1cc1cc(OC)ccc12	inactive
CCc1noc(N)c1C(=O)Nc1ccc(F)c(Cl)c1	inactive
CCNC(=O)NC(=O)C(C)OC(=O)c1oc2ccc(OCC)cc2c1C (configuration not stated)	inactive
Cc1cc(C#N)c2ccccc2n1	inactive
Cc1c(-c2ccccc2)nc2ccccc2c1C(=O)O	inactive
CCCCOc1ccc(C(=O)OC(C)CN(C)C)cc1 (configuration not stated)	inactive
